Measurements published in PubChem BioAssay AID1347417 (National Center for Advancing Translational Sciences (NCATS), 2020).
Out of some 120,000 compounds screened, about 5,300 (4.4%) were called active. Roughly 22% stayed inconclusive and do not appear here. This excerpt belongs to a sample that is enriched for actives. Unmarked numbers belong to inactive results. Calls come from the whole dose curve; as a rule, active = well fitted inhibition curve with a large enough effect; inconclusive = small, poorly fitted or top-dose-only effect; inactive = no such curve, though single readings can be large or run the other way.

Test: qHTS Primary assay for Inhibitors of Plasmodium falciparum Dd2 growth in vitro; note: nearly all actives have a fitted effect of over 65% in size;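 for activity, negative = inhibition: plate controls were DMSO vehicle for no effect and reference drug for full effect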
Conditions: P. falciparum Dd2 growth, SYBR Green, 72 h; series mostly up to 28.9 µM; activity, negative = inhibition: at the top concentration
Summary of the method: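 Readout: SYBR Green fluorescence, 485 nm excitation, 535 nm emission, after ~16 h lysis at 37C. Before that, Dd2-infected red cells (2.5% hematocrit) grew 72 h with compound, 29 uM top final concentration.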
Potency is the fitted concentration of half-maximal effect.

Row | Structure (SMILES) | activity, negative = inhibition | outcome | Potency
1 | O=C(c1ccccc1)N1CCC2(CC1)C(=O)NCN2C(=O)CCCN1CCCC1 | -16.4% |  | 
2 | COc1ccccc1OCCNC(=O)c1cn2ccnc(-c3ccc(C)cc3)c2n1 | 1.02% |  | 
3 | Cn1cc(CNC(=O)C[C@@H]2C[C@H]3O[C@H](CNC(=O)Nc4cccs4)[C@@H](O)[C@H]3O2)cn1 | 13.5% |  | 
4 | COC1CCN(C(=O)c2c(-c3cnn(C)c3NCc3cccnc3)noc2C)CC1 | -23.5% [at 44.1 µM] |  | 
5 | COc1ccc(N2CC(c3noc(-c4ccc(C(C)(C)C)cc4)n3)CC2=O)cc1 (stereo not drawn) |  | inactive | 
6 | CCn1cc(-c2ccc(OC)cc2)cc1C(=O)N1CCC(C)CC1 | -7.32% |  | 
7 | Cc1ccc(CN2CCC3OCCN(Cc4ccccc4)C(=O)C3C2)o1 (stereo not drawn) |  | inactive [at 44.1 µM] | 
8 | Cn1nc2n(c1=O)CCN(C(=O)C1CC=CCC1)CC2 (stereo not drawn) | 12.7% |  | 
9 | CCOc1ccc(C(=O)c2cn(Cc3ccccc3OC)c3ccc(F)cc3c2=O)cc1 |  |  | 10 µM (active)
10 | COc1ccc(NC(=O)Cn2cc(C(=O)c3ccncc3)c(=O)c3cc(C)ccc32)cc1Cl | -12.7% |  | 
11 | COc1ccc2c(c1)c(=O)c(C(=O)c1ccccc1)cn2CC(=O)Nc1ccc2c(c1)OCCO2 |  | inactive | 
12 | COc1ccc(Cn2cc(C(=O)c3ccc(C)cc3)c(=O)c3cc(OC)c(OC)cc32)cc1 |  |  | 12.6 µM (active)
13 | COc1cc2[nH]c(=O)n(Cc3ccc(C(=O)NCc4ccc(C)cc4)cc3)c(=O)c2cc1OC | -25% |  | 
14 | CCOc1ccc(NC(=O)Cn2cc(C(=O)c3ccc(C)cc3)c(=O)c3cc4c(cc32)OCCO4)cc1 | 13% |  | 
15 | COC(=O)C1=CN(CC(=O)Nc2ccc(F)cc2F)S(=O)(=O)N=C1C | 38.3% |  | 
16 | CCn1cnnc1CC1CCN(C(=O)c2cc(-c3ccc(F)cc3)nc3ccccc23)CC1 |  | inactive | 
17 | COc1ccc(-c2nc(CN3CCC(C(=O)NCc4ccccc4)CC3)c(C)o2)cc1OC | -4.44% |  | 
18 | CCn1cnnc1CC1CCN(C(=O)C2CCN(Cc3nc(-c4cccc(C)c4)oc3C)CC2)CC1 |  |  | 3.16 µM (active)
19 | CC(C)CNC(=O)N1C[C@@H](Oc2cccnc2)C[C@H]1C(=O)N1CCOCC1 | 4.23% |  | 
20 | NS(=O)(=O)c1ccc(F)c(C(=O)NCc2ccc3nonc3c2)c1 | -3.1% |  | 
21 | CCOc1ccc(CCNc2nc(-c3ccccc3)no2)cc1 |  | inactive | 
22 | Cc1ccc(CCNC(=O)c2ccc3c(c2)nc2n3CCC(C)C2)cc1 (stereo not drawn) | 9.74% |  | 
23 | Cc1ccc(-n2cnc3cc(C(=O)NCCC4=CCCCC4)ccc32)cc1Cl | -1.01% |  | 
24 | CCCNC(=O)c1ccc2c(c1)ncn2-c1ccc(C)cc1C |  |  | 11.2 µM (active)

Row | Structure (SMILES) | activity, negative = inhibition | outcome | Potency
25 | Cc1cc(Cn2cc3c4c(cccc42)[C@H](CC(C)C)N[C@H](C(=O)N2CCCCCC2)C3)no1 | -18.5% |  | 
26 | CN1C(=O)c2cccn2CC1C(=O)N1CCc2ccccc21 (stereo not drawn) | -23.7% |  | 
27 | CCc1ccc(NC(=O)c2sc3nc4c(cc3c2N)CN(CC)CC4)cc1 |  |  | 11.2 µM (active)
28 | CCc1cccc(NC(=O)c2cnc(N3CCOCC3)c3ccccc23)c1 | -1.56% |  | 
29 | O=C(Nc1ccc(OC(F)(F)F)cc1)c1cc2c(=O)n3ccccc3nc2s1 | -6.4% |  | 
30 | CCc1ccc(NC(=O)c2cnc3c(-c4ccccc4)c(C)nn3c2C)cc1 | 28.5% |  | 
31 | COc1ccc(Cl)cc1NC(=O)c1sc2nc3c(cc2c1N)CN(C)CC3 |  | inactive | 
32 | CCN1CCc2nc3sc(C(=O)Nc4ccccc4OC(F)(F)F)c(N)c3cc2C1 |  |  | 10 µM (active)
33 | CCOc1ccccc1C(=O)N1CCC2(CC1)CN(C(C)=O)CC2COC (stereo not drawn) | -6.6% |  | 
34 | CCC(=O)N1CCc2c(sc3ncnc(NCc4cccnc4)c23)C1 | -11.2% |  | 
35 | Cc1noc2c(-c3cccc(CO)c3)cc(-c3ccccc3)nc12 | 14.6% [at 44.1 µM] |  | 
36 | O=C(Cc1ccc(OC(F)(F)F)cc1)N1CC2CC(C1)[C@H]1CCCC(=O)N1C2 (stereo partly drawn) | -23.3% |  | 
37 | Cn1ccnc1C(=O)N1CCCCCCNC(=O)[C@@H]2CCCC[C@@H]21 | -9.02% |  | 
38 | CC1(C)[C@H](Cc2cc(-c3ccccc3)on2)C[C@@H]1NS(C)(=O)=O |  | inactive [at 44.1 µM] | 
39 | CC1(C)[C@H](Cc2cc(CCO)on2)C[C@@H]1NCC1CC1 | -27.4% [at 44.1 µM] |  | 
40 | CC1(C)[C@H](Cc2cc(-c3ccccc3)on2)C[C@@H]1NCC1CC1 |  |  | 12.6 µM (active)
41 | CCn1ncc(N2CCC(NC(=O)CCOC)CC2)cc1=O | 14.1% |  | 
42 | O=C(NC1CCN(c2cc(-c3ccc(Cl)cc3)[nH]n2)CC1)c1ccccc1F | -19.1% |  | 
43 | O=C(Cn1ccn2nc(-c3ccccc3)c(CO)c2c1=O)Nc1cc(F)ccc1Cl | 5.55% |  | 
44 | CC1=C[C@@H](CN2CCN(CCO)CC2)[C@H](C(C)C)C[C@H]1Cc1nnc(-c2ccc(C)cc2)o1 | -0.227% |  | 
45 | CC1=C[C@@H](CNC(=O)NC(C)C)[C@H](C(C)C)C[C@H]1Cc1nnc(-c2ccncc2)o1 | -13.7% [at 44.1 µM] |  | 
46 | Fc1ccc(CN2CC[C@H](c3nnc(-c4ccccc4F)o3)C2)cc1 |  | inactive [at 44.1 µM] | 
47 | CC1=C[C@@H](CN2CCCC2)[C@H](C(C)C)C[C@H]1Cc1nnc(-c2ccc([N+](=O)[O-])cc2)o1 |  |  | 1.78 µM (active)
48 | CC1=C[C@@H](CNC(C)C)[C@H](C(C)C)C[C@H]1Cc1nnc(-c2ccc(N(C)C)cc2)o1 |  |  | 3.55 µM (active)
